Inconclusive results are not listed. Activity calls are given as the source filed them. Unless noted, calls come from the whole dose curve; as a rule, active = well fitted curve in the direction sought with a large enough effect in the repeat runs; inconclusive = weak or mixed curves; inactive = no such curve, though single readings can be large; an effect the other way counts as inactive or inconclusive.
Experiments:
[1] = qHTS RealTime-Glo MT Cell Viability Assay in HEK293 cells - 0 hour (AID 1224880); note: top concentration of the series differs between compounds; nearly all actives have a fitted effect of over 45% in size
Method in brief: (§1)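 Cells were seeded together with NanoLuc luciferase and a prosubstrate that viable cells reduce to a luciferase substrate. After a 5 h incubation at 37 C/5% CO2, compounds were added and luminescence was measured repeatedly during 40 h of treatment.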

[2] = A CellTox Green Cytotoxicity Assay to monitor cytotoxicity in HEK293 cells - 8 hour (AID 1224884); note: nearly all actives have a fitted effect of over 35% in size
Method in brief: (§2)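 Nonlytic real-time cytotoxicity: HEK293 + CellTox Green reagent plated, 5 h preincubation, pintool compound addition (23 nL in DMSO), 37 C for 40 h, fluorescence measured at successive time points.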

[3] = qHTS RealTime-Glo MT Cell Viability Assay in HepG2 cells - 16 hour (AID 1224885); note: nearly all actives have a fitted effect of over 50% in size
Method in brief: (§3)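 Tox21 10K library screened in qHTS format on HepG2 cells carrying RealTime-Glo reagents. Compounds were added after a 5 h preincubation, and the luminescent signal from continuous culture was measured repeatedly during 40 h treatment.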

[4] = qHTS RealTime-Glo MT Cell Viability Assay in HEK293 cells - 24 hour (AID 1224886); note: top concentration of the series differs between compounds; nearly all actives have a fitted effect of over 50% in size
Method in brief: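 Luminescence generated by NanoLuc from substrate produced by living HEK293 cells served as the viability signal. Each value reflects the reading at its stated time point during continuous 40 h compound exposure at 37 C.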

[5] = qHTS RealTime-Glo MT Cell Viability Assay in HEK293 cells - 8 hour (AID 1224887); note: top concentration of the series differs between compounds; nearly all actives have a fitted effect of over 50% in size
Method in brief: as §1

[6] = A CellTox Green Cytotoxicity Assay to monitor cytotoxicity in HEK293 cells - 16 hour (AID 1224888); note: nearly all actives have a fitted effect of over 35% in size
Method in brief: as §2

[7] = qHTS RealTime-Glo MT Cell Viability Assay in HepG2 cells - 0 hour (AID 1224889); note: nearly all actives have a fitted effect of over 50% in size
Method in brief: as §3

[8] = qHTS assay to identify small molecule antagonists of the estrogen receptor alpha (ER-alpha) signaling pathway using the BG1 cell line in the presence of 0.1 nM 17-beta-estradiol - cell viability counter screen (AID 1259241); note: nearly all actives have a fitted effect of over 40% in size
Method in brief: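 VM7Luc4E2, 4,000 cells/well, phenol red-free medium + 10% charcoal-stripped FBS; 24 hr plating; cpd + 0.1 nM E2 final, 22 hr 37C/5% CO2; CellTiter-Fluor 30 min, fluorescence.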

[9] = qHTS assay to identify small molecule antagonists of the androgen receptor (AR) signaling pathway using the MDA cell line in the presence of 0.5 nM R1881 - cell viability counter screen (AID 1259242); note: nearly all actives have a fitted effect of over 45% in size
Method in brief: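 Counter screen for cytotoxicity run in the same wells as the AR antagonist reporter screen: MDA-kb2 cells were treated 16 hr with test compounds and 0.5 nM R1881, then live-cell protease activity was measured by fluorescence.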

[10] = biological target: Estrogen receptor (Homo sapiens) (UniProt P03372); test: qHTS assay to identify small molecule antagonists of the estrogen receptor alpha (ER-alpha) signaling pathway using the BG1 cell line in the presence of 0.1 nM 17-beta-estradiol (AID 1259244); note: nearly all actives have a fitted effect of over 50% in size
Method in brief: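 Cells: VM7Luc4E2, endogenous ER-alpha, 4x ERE-luc stable. Pre-culture 5 d, phenol red-free, charcoal-stripped FBS. Plated 24 h, compound + E2 0.1 nM final, 22 h 37C/5% CO2. Readout ONE-Glo luminescence.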

[11] = qHTS assay to identify small molecule phospholipidosis (PLD) inducers (AID 1259344; active = well fitted curve in the direction sought with a large enough effect; an effect the other way counts as inactive or inconclusive)
Method in brief: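 Phospholipidosis is scored by imaging LipidTOX-stained pits in HepG2 cells exposed to compound for 24 h at 37 C; pit counts and integrated intensities per well and per cell serve as outputs.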

[12] = qHTS assay to identify small molecule HDAC inhibitors (AID 1259364); note: top concentration of the series differs between compounds; nearly all actives have a fitted effect of over 45% in size
Method in brief: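 Luminescence from a cell-permeant luminogenic class I/II HDAC substrate reports endogenous deacetylase activity in intact HCT-116 cells treated with compounds for 2 h.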

[13] = qHTS assay to identify small molecule HDAC inhibitors - cell viability counter screen (AID 1259365)
Method in brief: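 Luminescence from CellTiter-Glo, developed 30min at room temperature, reports viability of wild-type HCT-116 cells treated 2hr with compounds at 37 C and 5% CO2 after overnight plating.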

[14] = qHTS assay to identify small molecule agonists of the sonic hedgehog signaling (Shh) pathway - cell viability counter screen (AID 1259366); note: nearly all actives have a fitted effect of over 50% in size
Method in brief: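 Cytotoxicity counter screen run in the same wells as the Shh reporter assay. NIH/3T3 cells carrying a Gli1 response element–driven luciferase were treated with DMSO-dissolved compounds for 24hr, and live-cell protease activity was measured with CellTiter-Fluor.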

[15] = A CellTox Green Cytotoxicity Assay to monitor cytotoxicity in HEK293 cells - 32 hour (AID 1224881); note: nearly all actives have a fitted effect of over 40% in size
Method in brief: as §2

[16] = A CellTox Green Cytotoxicity Assay to monitor cytotoxicity in HepG2 cells - 0 hour (AID 1224882); note: nearly all actives have a fitted effect of over 35% in size
Method in brief: (§4)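 Read-out is fluorescence of a cyanine dye excluded from live cells that stains DNA of dead HepG2 cells, with signal proportional to cytotoxicity. Plates were read at 0, 8, 16, 24, 32 and 40 h after compound addition.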

[17] = A CellTox Green Cytotoxicity Assay to monitor cytotoxicity in HepG2 cells - 32 hour (AID 1224883); note: nearly all actives have a fitted effect of over 50% in size
Method in brief: as §4

[18] = A CellTox Green Cytotoxicity Assay to monitor cytotoxicity in HepG2 cells - 8 hour (AID 1224890); note: nearly all actives have a fitted effect of over 45% in size
Method in brief: as §4

[19] = biological target: Androgen receptor (Homo sapiens) (UniProt P10275); test: qHTS assay to identify small molecule antagonists of the androgen receptor (AR) signaling pathway using the MDA cell line in the presence of 0.5 nM R1881 (AID 1259243); note: nearly all actives have a fitted effect of over 50% in size
Method in brief: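 Luciferase luminescence is the read-out: compounds are tested for suppressing 0.5 nM R1881-driven MMTV reporter activity in MDA-kb2 cells after 16 hr at 37C.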

[20] = qHTS assay to identify small molecule antagonists of the sonic hedgehog signaling (Shh) pathway - cell viability counter screen (AID 1259367); note: nearly all actives have a fitted effect of over 55% in size
Method in brief: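 Cells: 3T3 Gli1-Luc, 2,000/well, 4 hr pre-incubation. Compounds in DMSO, then conditioned medium. Incubation 24 hr, 37C, 5% CO2. CellTiter-Fluor at 23 hr, 1 hr, fluorescence.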
% is set by controls: 0 for no effect and ±100 for the full control effect.

Chain of Estrogen receptor (Homo sapiens) (P03372 whole entry, looked up): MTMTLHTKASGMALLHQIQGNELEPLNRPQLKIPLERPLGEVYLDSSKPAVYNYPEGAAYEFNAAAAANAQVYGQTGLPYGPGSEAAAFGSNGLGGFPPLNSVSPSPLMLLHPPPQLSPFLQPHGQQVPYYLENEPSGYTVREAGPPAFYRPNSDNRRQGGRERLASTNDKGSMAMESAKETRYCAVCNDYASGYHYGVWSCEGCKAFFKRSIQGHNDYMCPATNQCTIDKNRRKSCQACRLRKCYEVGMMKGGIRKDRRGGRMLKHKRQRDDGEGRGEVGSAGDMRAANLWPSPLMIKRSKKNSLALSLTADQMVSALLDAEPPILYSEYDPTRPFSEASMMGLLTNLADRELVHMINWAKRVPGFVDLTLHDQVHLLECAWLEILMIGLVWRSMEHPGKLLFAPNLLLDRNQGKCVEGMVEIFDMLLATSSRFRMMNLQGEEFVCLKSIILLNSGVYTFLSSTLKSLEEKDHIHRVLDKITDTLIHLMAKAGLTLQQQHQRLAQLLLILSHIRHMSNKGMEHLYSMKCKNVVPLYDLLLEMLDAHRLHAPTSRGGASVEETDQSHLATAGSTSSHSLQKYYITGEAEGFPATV
Chain of Androgen receptor (Homo sapiens) (P10275 whole entry, looked up): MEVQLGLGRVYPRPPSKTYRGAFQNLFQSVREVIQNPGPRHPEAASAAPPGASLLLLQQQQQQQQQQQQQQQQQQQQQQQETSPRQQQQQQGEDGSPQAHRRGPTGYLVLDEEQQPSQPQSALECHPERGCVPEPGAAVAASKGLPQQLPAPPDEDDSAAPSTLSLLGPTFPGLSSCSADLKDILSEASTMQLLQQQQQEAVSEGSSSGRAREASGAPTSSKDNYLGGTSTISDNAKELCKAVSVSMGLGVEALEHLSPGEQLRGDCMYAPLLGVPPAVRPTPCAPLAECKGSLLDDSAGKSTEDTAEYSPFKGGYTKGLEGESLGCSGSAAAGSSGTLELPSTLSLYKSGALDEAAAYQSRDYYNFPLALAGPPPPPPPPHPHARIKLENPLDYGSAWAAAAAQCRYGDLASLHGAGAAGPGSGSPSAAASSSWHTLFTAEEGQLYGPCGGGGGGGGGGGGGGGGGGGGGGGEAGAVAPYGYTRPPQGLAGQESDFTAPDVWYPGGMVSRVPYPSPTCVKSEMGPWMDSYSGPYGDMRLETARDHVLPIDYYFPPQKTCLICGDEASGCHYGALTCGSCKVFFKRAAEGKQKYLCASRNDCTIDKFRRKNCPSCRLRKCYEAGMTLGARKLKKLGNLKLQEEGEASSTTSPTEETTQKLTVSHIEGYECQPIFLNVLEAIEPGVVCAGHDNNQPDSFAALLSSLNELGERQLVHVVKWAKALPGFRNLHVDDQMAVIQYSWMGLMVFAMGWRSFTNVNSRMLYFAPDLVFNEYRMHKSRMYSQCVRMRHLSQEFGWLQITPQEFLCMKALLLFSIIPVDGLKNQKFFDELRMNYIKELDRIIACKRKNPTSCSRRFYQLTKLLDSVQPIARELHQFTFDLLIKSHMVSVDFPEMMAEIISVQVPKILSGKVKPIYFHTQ

CCCCCCC(=O)CCCCCC/C=C/C[C@@H](O)[C@H](O)[C@@](N)(CO)C(=O)O
inactive: activity change, negative = cytotoxicity [1] 3.85% [at 15.8 µM] | cytotoxicity increase [2] -3.97% [at 15.8 µM] | activity change, negative = cytotoxic [3] 1.68% [at 15.8 µM] | activity change, negative = cytotoxicity [4] -0.165% [at 15.8 µM] | activity change, negative = cytotoxicity [5] -1.55% [at 15.8 µM] | activity change [6] -6.94% [at 15.8 µM, active compounds read high] | activity change, negative = cytotoxicity [7] 3.64% [at 15.8 µM] | activity change, negative = cytotoxicity [8] 7.82% [at 19 µM] | viability change, negative = cytotoxic [9] 8.38% [at 19 µM] | activity change, negative = inhibition [10] 5.03% [at 19 µM] | Potency [11] | activity change, negative = inhibition [12] 6.81% [at 19 µM] | activity change, negative = cytotoxicity [13] -0.234% [at 19 µM] | viability change, negative = cytotoxic [14] 4.09% [at 19 µM]

COc1cc(CCN)cc(OC)c1OC
inactive: Potency [15] | outcome [16] | Potency [17] | Potency [2] | Potency [3] | Potency [4] | Potency [5] | Potency [6] | outcome [7] | Potency [18] | outcome [8] | Potency [9] | Potency [10] | Potency [11] | Potency [12] | outcome [13]

CCOP(=S)(OCC)SCCl
inactive: outcome [1] | outcome [16] | Potency [2] | Potency [3] | Potency [4] | Potency [5] | Potency [6] | outcome [7] | outcome [8] | Potency [9] | Potency [19] | Potency [10] | Potency [12] | outcome [13] | Potency [14] | Potency [20]

COc1cc(CC(C)N)cc(OC)c1OC (configuration not stated)
inactive: Potency [15] | outcome [16] | Potency [17] | Potency [2] | Potency [3] | Potency [4] | Potency [5] | Potency [6] | outcome [7] | Potency [18] | outcome [8] | Potency [9] | Potency [10] | Potency [11] | Potency [12] | outcome [13] | Potency [14] | Potency [20]

O=C(O)c1c(Cl)ccc2cc(Cl)cnc12
inactive: outcome [1] | outcome [16] | Potency [2] | Potency [3] | Potency [4] | Potency [5] | Potency [6] | outcome [7] | outcome [8] | Potency [9] | Potency [10] | Potency [12] | outcome [13] | Potency [14] | Potency [20]

CC(=O)CN(CC(C)=O)N=O
inactive: outcome [1] | outcome [16] | Potency [17] | Potency [2] | Potency [3] | Potency [4] | Potency [5] | Potency [6] | outcome [7] | outcome [8] | Potency [9] | Potency [10] | Potency [12] | outcome [13] | Potency [20]

CC(C)(C)C(=O)Cl
inactive: outcome [1] | outcome [16] | Potency [2] | Potency [3] | Potency [4] | Potency [5] | Potency [6] | outcome [7] | outcome [8] | Potency [9] | Potency [10] | Potency [12] | outcome [13] | Potency [14] | Potency [20]

C/C=C/CC#N
inactive: outcome [1] | outcome [16] | Potency [17] | Potency [3] | Potency [4] | Potency [5] | outcome [7] | Potency [18] | outcome [8] | Potency [9] | Potency [10] | outcome [13] | Potency [14]

Reference: PubChem BioAssay (Tox21)
